Reference: the supplement of paper PMC12645437, “Orthogonal IMiD-Degron Pairs Induce Selective Protein Degradation in Cells” (ACS Chemical Biology, 2025)
Over roughly 8,300 sequences, “log2 fold change of degron read counts, EGFP-low vs EGFP+ sorted cells (limma voom), compound-induced degradation” has its median near -1.1; the highest 2% begin near 3.2. The full list was thinned out, with the highest values kept by preference.

T1: CRBN, Q96SW2
T1 chain: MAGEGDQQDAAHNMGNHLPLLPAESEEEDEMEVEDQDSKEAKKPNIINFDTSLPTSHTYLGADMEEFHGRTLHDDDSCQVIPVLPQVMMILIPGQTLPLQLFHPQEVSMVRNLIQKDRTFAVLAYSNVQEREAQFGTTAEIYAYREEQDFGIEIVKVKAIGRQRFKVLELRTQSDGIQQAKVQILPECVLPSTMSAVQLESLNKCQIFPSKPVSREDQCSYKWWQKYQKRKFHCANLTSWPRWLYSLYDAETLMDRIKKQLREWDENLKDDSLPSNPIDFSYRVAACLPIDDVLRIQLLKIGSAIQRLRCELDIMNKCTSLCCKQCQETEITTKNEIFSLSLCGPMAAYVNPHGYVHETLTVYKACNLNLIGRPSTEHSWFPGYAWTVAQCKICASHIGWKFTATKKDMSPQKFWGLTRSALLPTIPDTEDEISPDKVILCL


Target: T1, CRBN, Q96SW2
Assay: log2 fold change of degron read counts, EGFP-low vs EGFP+ sorted cells (limma voom), compound-induced degradation; higher = more compound-induced degradation of the degron-EGFP fusion; degrons are variants of IKZF1/3 zinc finger 2; compound dose not given here
Settings: Jurkat, 18 h
Protocol: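 Pooled library of 8380 IKZF3 ZF2 degron mutants (positions 146-167 varied within the IKZF3 130-189 degron; only the varied core is printed, flanks not printed) fused to EGFP with IRES-mCherry, lentivirally expressed in Jurkat cells. mCherry+ cells were treated with one IMiD compound for 18 h (dose not stated) and FACS-sorted into EGFP-low and EGFP+ populations. Degron sequences were counted by NGS, and log2FC (EGFP-low vs EGFP+) was estimated by limma voom over 3 biological replicates.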

[1] = compound: compound 19 (5-tert-butyl-thalidomide)
[2] = compound: compound 22 (5-morpholino-thalidomide)
[3] = compound: compound 33 (diphenyl IMiD analogue)
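Also: pooled lentiviral library of zinc finger degron-EGFP fusions in mCherry-positive Jurkat cells, FACS-sorted after compound exposure, with degron abundance counted by next-generation sequencing.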

Row | Sequence | log2 fold change of degron read counts [1] | log2 fold change of degron read counts [2] | log2 fold change of degron read counts [3] | log2 fold change of degron read counts (compound: thalidomide)
1 | FWCPICGHQFTQKGNLLRHIKL [46F_47W_49P_50I_52G_53H_54Q_55F_67L_, Q9UKT9] | -1.19 | 0.164 | -0.157 | -0.942
2 | FHCNVCGALFTQKGNLLRHIKL [46F_47H_49N_50V_52G_53A_54L_55F_67L_, Q9UKT9] | -1.06 | -1.21 | -0.823 | -1.55
3 | LTCEICGFDCTQKGNLLRHIKL [46L_47T_49E_50I_52G_53F_54D_55C_67L_, Q9UKT9] | -3.24 | -2.7 | -2.79 | -2.46
4 | LLCNQCGFACTQKGNLLRHIKL [46L_47L_49N_50Q_52G_53F_54A_55C_67L_, Q9UKT9] | -2.26 | -2.6 | -2.27 | -1.53
5 | FVCNQCGATFTQKGNLLRHIKL [46F_47V_49N_50Q_52G_53A_54T_55F_67L_, Q9UKT9] | -2.74 | -1.56 | -1.1 | -1.67
6 | FMCEQCGAYFTQKGNLLRHIKL [46F_47M_49E_50Q_52G_53A_54Y_55F_67L_, Q9UKT9] | -2.39 | -2.36 | -0.295 | -2.25
7 | LTCEICGFICTQKGNLLRHIKL [46L_47T_49E_50I_52G_53F_54I_55C_67L_, Q9UKT9] | -0.462 | -0.661 | 0.241 | 1.1
8 | FKCDVCGAPFTQKGNLLRHIKL [46F_47K_49D_50V_52G_53A_54P_55F_67L_, Q9UKT9] | -0.146 | -0.607 | -2.1 | 0.295
9 | FWCDVCGARFTQKGNLLRHIKL [46F_47W_49D_50V_52G_53A_54R_55F_67L_, Q9UKT9] | 2.89 | 3.6 | 0.211 | 0.033
10 | FYCDVCGARFTQKGNLLRHIKL [46F_47Y_49D_50V_52G_53A_54R_55F_67L_, Q9UKT9] | 3.21 | 3.28 | 0.5 | -0.569
11 | FGCDVCGARFTQKGNLLRHIKL [46F_47G_49D_50V_52G_53A_54R_55F_67L_, Q9UKT9] | 1.49 | -0.377 | -1.65 | -0.568
12 | FDCDVCGARFTQKGNLLRHIKL [46F_47D_49D_50V_52G_53A_54R_55F_67L_, Q9UKT9] | 0.864 | -0.479 | -1.77 | -0.643
13 | FHCDVCGARFTQKGNLLRHIKL [46F_47H_49D_50V_52G_53A_54R_55F_67L_, Q9UKT9] | 0.448 | 0.585 | -1.42 | -1.6
14 | FLCDVCGARFTQKGNLLRHIKL [46F_47L_49D_50V_52G_53A_54R_55F_67L_, Q9UKT9] | -1.59 | -2.29 | -1.43 | -0.242
15 | FMCDVCGARFTQKGNLLRHIKL [46F_47M_49D_50V_52G_53A_54R_55F_67L_, Q9UKT9] | -1.48 | -1.88 | 0.0127 | -0.773
16 | FFCDVCGARFTQKGNLLRHIKL [46F_47F_49D_50V_52G_53A_54R_55F_67L_, Q9UKT9] | 3.5 | 3.15 | 0.549 | -0.102
17 | FVCDVCGARFTQKGNLLRHIKL [46F_47V_49D_50V_52G_53A_54R_55F_67L_, Q9UKT9] | -0.856 | 0.623 | -0.882 | 0.963
18 | FCCDQCGAVFTQKGNLLRHIKL [46F_47C_49D_50Q_52G_53A_54V_55F_67L_, Q9UKT9] | -2.49 | -1.9 | -0.705 | -2.14
